Measurements taken from PubChem BioAssay AID588697 (Southern Research Specialized Biocontainment Screening …, 2011).
Inconclusive results are not listed. Values without a mark were called inactive.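 How the source made its calls: active means inhibition of at least 30% at any tested concentration; inactive means the rest, inconclusive results apart.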

Each compound was assayed on M18 aspartyl aminopeptidase (Plasmodium falciparum 3D7) (assay: PfM18AAP inhibitors, dose response, counter-screen for PfM17LAP inhibitor project, biochemical, QFRET fluorogenic substrate (AID 588697)). Conditions: recombinant PfM18AAP, H-Glu-NHMec fluorogenic substrate; series mostly up to 100 µM; inhibition: at the top concentration.
With `O=C(CSc1ccccc1)Nc1cccc2c1C(=O)NC2=O` the “inhibition” value was -15.7%.
`Cc1cc(=O)[nH]c(SCC(=O)Nc2ccccc2)n1` was tested, and the “inhibition” value was -14.2%.
For `O=C1OCCC1Sc1nnc(NC2CCCCC2)s1` (stereo not drawn), the “inhibition” value was -5.58%.
With `O=C(CSc1nc(O)cc(=O)[nH]1)Nc1ccccc1` the “inhibition” value was -7.82%.
In the case of `COC(=O)c1ccccc1NC(=O)c1ccc2c(Cl)c3c(nc2c1)CCC3`, the “inhibition” value is reported as -4.78%.
In the case of `CC1=C(C)CC(C(=O)Nc2nc(-c3cc(C)ccc3C)c(C)s2)C(C(=O)O)C1` (stereo not drawn), the “inhibition” value is reported as -16.1%.
`O=C(O)c1ccccc1C(=O)Nc1nc2c(s1)CCCC2` was tested, and the “inhibition” value was 0.82%.
With `NC(N)=NCCC[C@H](N)C(=O)NO` the “inhibition” value was 8.92%.
For `Cc1ccc(NC(=O)CSc2nc(O)cc(=O)n2Cc2ccccc2)cc1`, the “inhibition” value was -15.7%.
`CC1=C(C)CC(C(=O)Nc2ccc(Oc3ccc(Cl)cc3)cc2)C(C(=O)O)C1` (stereo not drawn) was tested, and the “inhibition” value was -23.5%.
In the case of `O=C(CSc1nccc(=O)[nH]1)Nc1ccc(N2CCOCC2)cc1`, the “inhibition” value is reported as 11.4%.
In the case of `CC1CCc2sc(C(=O)Nc3cccc4c3C(=O)NC4)cc2C1` (stereo not drawn), the “inhibition” value is reported as -6.86%.
With `CCC(C)(C)C1CCc2c(sc(NC(=O)C3CC(C)=C(C)CC3C(=O)O)c2C(=O)OC)C1` (stereo not drawn) the “inhibition” value was -14.6%.
In the case of `COC(=O)c1c(NC(=O)C2CC=CCC2C(=O)O)sc(C)c1-c1ccc(C)cc1` (stereo not drawn), the “inhibition” value is reported as -8.84%.
In the case of `COC(=O)c1cc(OC)c(OC)cc1NC(=O)c1sc2nc(C)ccc2c1N`, the “inhibition” value is reported as -12.5%.
For `Cc1cc(SCC(=O)Nc2ccccc2C(=O)O)nc2ccccc12`, the “inhibition” value was -29.6%.
With `COC(=O)c1ccccc1NC(=O)c1cc2cc3ccc(C)cc3nc2s1` the “inhibition” value was -12.3%.
For `N[C@@H](Cc1c[nH]c2ccccc12)C(=O)NO`, the “inhibition” value was 6.05%.
In the case of `CC(C)C[C@H](N)C(=O)NO`, the “inhibition” value is reported as 22.5%.
For `COC(=O)c1c(NC(=O)c2ccccc2C(=O)O)sc2c1CCCC2`, the “inhibition” value was 4.3%.
`COC(=O)c1c(NC(=O)C2CCCCC2C(=O)O)sc2c1CCC(c1ccccc1)C2` (stereo not drawn) was tested, and the “inhibition” value was -13.8%.
With `COc1ccc(-c2nnc(NC(=O)C3CC(C)=C(C)CC3C(=O)O)s2)cc1` (stereo not drawn) the “inhibition” value was -14%.
For `O=C(Nc1ccc(Cl)cc1)Nc1ccccc1C(=O)O`, the “inhibition” value was -18%.
For `O=C(CSc1nccc(=O)[nH]1)Nc1ccc(Oc2ccccc2)cc1`, the “inhibition” value was -16.2%.
`O=C(Cc1cccc2ccccc12)NO` was tested, and the “inhibition” value was 6.64%.
`COc1cc(NC(=O)CSc2ccccc2)c(C(=O)O)cc1OC` was tested, and the “inhibition” value was -7.09%.
With `COc1cc(NC(=O)c2ccc(-c3ccccc3)cc2)c(C(=O)O)cc1OC` the “inhibition” value was -23.2%.
For `CCn1c2ccccc2c2cc(NC(=O)CSc3nc(C)cc(=O)[nH]3)ccc21`, the “inhibition” value was 19.1%.
